Hit rate of the full screen: of about 420,000 compounds, about 64,000 (15%) were called active. Another 27% or so got no clear call; they are omitted. The list is a sample of the results. Values without a mark were called inactive. Calls follow the shape of the dose curve; as a rule, active = well fitted inhibition curve with a large enough effect; inconclusive = small, poorly fitted or top-dose-only effect; inactive = flat fitted curve, though single readings scatter.
Assay: qHTS for Inhibitors of human tyrosyl-DNA phosphodiesterase 1 (TDP1): qHTS in cells in absence of CPT; also: nearly all actives have a fitted effect of over 55% in size
Conditions: DT40 Tdp1-/- hTDP1 cells, no CPT, ATP luminescence, 48 h; activity change, negative = growth inhibition: at 46.2 µM (top of the series)
Outline: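 Seeded 400 DT40-hTDP1 cells/well (vehicle DMSO, no 20 nM CPT); pinned compounds; ≥48 hr at 37 °C; CellTiter-Glo luminescence as viability measure.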
% is scaled to controls: 0 for no effect and ±100 for the full control effect; potency is read from the fitted curve at half-maximal effect.

SMILES	activity change, negative = growth inhibition	Potency
O=C(Cc1ccccc1F)NC1CCSc2ccccc21 (stereo not given)	-9.14%	–
CCNC(=S)N1CCN(C(=O)c2ccco2)CC1	-11.5%	–
O=C(CCN1C(=O)c2ccccc2C1=O)NCCN1CCOCC1	9.53%	–
COCCNc1nc(-n2nc(C)cc2C)nc2sc3c(c12)CCCC3	–	5.17 µM (active)
CC1(C)CC(=O)C=C(N2CCOCC2)C1	20.4%	–
Nc1nnc(SCC(=O)NC2CCCc3ccccc32)s1 (stereo not given)	15.3%	–
CC(=O)c1cccc(NC(=O)[C@@H](NC(N)=O)C(C)C)c1	17.4%	–
COCCNC(=S)N1CCC(NC(=O)C23CC4CC(CC(C4)C2)C3)CC1	-11.4%	–
C[C@H](NC(=O)c1ccccc1Cl)C(=O)OCC(=O)N1CCN(c2ccccc2)CC1	0.465%	–
NC(=O)C[n+]1cccc(C(N)=O)c1	3.03%	–
COc1cc(-c2noc(-c3ccc(N4CCCC4)c([N+](=O)[O-])c3)n2)cc(OC)c1OC	-8.7%	–
CCc1ccc(S(=O)(=O)Nc2cc3c(cc2N2CCCCC2)n(C)c(=O)c(=O)n3C)cc1	-11.4%	–
CCc1noc(C)c1C(=O)N1CCCSC1=Nc1ccccc1OC	–	inactive
CCOc1cc(NC(=O)c2ccco2)c(OCC)cc1NC(=O)COc1ccccc1	–	4.61 µM (active)
OCC[C@H]1C[C@@H](O)[C@H](O)[C@@]2(OCCc3ccccc32)O1	-12.8%	–
CCOc1ccc(NC(=O)c2c(NC(=O)Cc3ccccc3)sc3c2CCC(C)C3)cc1 (stereo not given)	–	20.6 µM (active)
CCC1=Nc2cc(C(=O)NCCCOC(C)C)ccc2Sc2ccc(C)cc21	–	0.517 µM (active)
Cc1cc(C)nc(SCc2ccccc2C#N)n1	-0.525%	–
O=C(CSc1ccc(-c2ccco2)nn1)Nc1cccc(F)c1	–	20.6 µM (active)
COc1cc(/C=N/Nc2nc3ccccc3s2)ccc1O	–	1.3 µM (active)
COc1ccc(CCNC(=O)c2ccc(CSCc3ccc(C)cc3)o2)cc1OC	–	23.1 µM (active)
COc1ccnc(Oc2ccccc2)c1-c1ncn[nH]1	7.94%	–
Nc1nc(NCC(=O)O)nc(N2CCCCCC2)c1[N+](=O)[O-]	-0.0334%	–
Cc1cc(C)cc(OCc2nnc(SCC(=O)Nc3ccccc3)o2)c1	-0.595%	–
O=C(Nc1ccc(Cl)cn1)c1cnn2cccnc12	-23%	–
CC1CCCCC1NC(=O)CN1CCC(O)(c2ccc3c(c2)OCO3)CC1 (stereo not given)	-19.2%	–
Cc1cccc(N(CC(=O)N2CCOCC2)S(C)(=O)=O)c1	-1.19%	–

SMILES	activity change, negative = growth inhibition	Potency
O=C(Nc1cccc(C(=O)N2CCCC2)c1)c1ccccc1	-29.9%	–
Cc1ccc(NNC(=O)C2CCC2)cc1C	-28.8%	–
CCC(Sc1nnc(-c2ccc(OC)cc2)c(-c2ccc(OC)cc2)n1)C(=O)NC1CCCCC1 (stereo not given)	–	13 µM (active)
O=C1NC(O)CCN1C1CC(O)C(CO)O1 (stereo not given)	-5.27%	–
CC(C)n1ncc2c(C(=O)Nc3ccc(CC#N)cc3)cc(C3CC3)nc21	–	13 µM (active)
CN(C)c1ccc(S(=O)(=O)NCC(=O)NCC2CCCCC2)cc1[N+](=O)[O-]	0.804%	–
CC(=NNC(N)=O)C1CC2CCC1CC2 (stereo not given)	-5.2%	–
CCCCOc1ccc(C(C)(O)CCN2CCOCC2)cc1 (stereo not given)	-21.9%	–
COC(=O)c1cc2c(N)c(C(=O)c3ccc(Cl)cc3)sc2nc1C(OC)OC	–	14.6 µM (active)
COc1ccc(C(=O)NNc2cc(C)nc(NNC(=O)c3ccc(OC)cc3)n2)cc1	-3.67%	–
O=C(CSc1nnc(-c2ccco2)n1-c1ccccc1)NCCc1ccccc1	-15.7%	–
COc1ccccc1-c1nc(N2CCN(C)CC2)c2ccccc2n1	7.74%	–
Cc1ccc2nc(NCCCNC(=O)c3cnccn3)c(C#N)cc2c1	-1.12%	–
CC(Oc1cccc(Cl)c1)C(=O)Nc1ccc(S(=O)(=O)Nc2ncccn2)cc1 (stereo not given)	-0.0684%	–
COc1ccc(OCC(=O)N2CCOCC2)cc1	-5.8%	–
CCOc1ccccc1NC(=O)C1CCCN(C(=O)Nc2ccccc2)C1 (stereo not given)	-0.555%	–
COc1ccc(S(=O)(=O)n2nc(C)c(S(=O)(=O)N3CCOCC3)c2C)cc1	18.8%	–
Cc1nn(CC(=O)N2CCCCC2)c(=O)c2nn(-c3ccccc3)c(C)c12	40.7%	–
CC(C)=CCC/C(C)=C/C(=O)O	1.48%	–
O=C(COC(=O)c1ccccc1SCC(=O)N1CCCC1)Nc1ccccc1OC(F)F	-28.3%	–
CC(C)C1C(=O)N(Cc2cn(CCC3OCCO3)nn2)CCS(=O)(=O)N1Cc1ccc(-c2ccccc2C(F)(F)F)cc1 (stereo not given)	–	25.9 µM (active)
CCOc1ccccc1NC(=O)C1CCC(CNc2c(N3CCOCC3)c(=O)c2=O)CC1 (stereo not given)	-11.8%	–
COc1cc(NC(=O)c2cc(-c3ccc(F)cc3OC(C)C)n[nH]2)cc(OC)c1OC	–	11.6 µM (active)
CC(C)(C)Oc1ncc(Br)c(OC(C)(C)C)n1	-2.08%	–
CCOc1ccccc1NC(=O)Nc1cc(OC)ccc1OC	0.675%	–
CC(OC(=O)CNC(=O)c1cccc(F)c1)C(=O)NC1CCCCC1C (stereo not given)	3.97%	–
CC(=O)Nc1ccc(OCC(O)CN2CCN(c3ccccc3Cl)CC2)cc1 (stereo not given)	-24.4%	–

SMILES	activity change, negative = growth inhibition	Potency
Cc1ccc(S(=O)(=O)N2CCN(C(=O)Cc3sc(C)nc3-c3ccc(F)cc3)CC2)c(C)c1	–	18.4 µM (active)
Cc1ccccc1C(OCCN(C)C)C1CCCCC1 (stereo not given)	–	29.1 µM (active)
Cc1cc(C)n(-c2ccc(Cl)c(C(=O)O)n2)n1	2.07%	–
CN1CCN(Cc2c(C(=O)N3CCc4ccccc4C3)nc3ccc(Cl)cn23)CC1	12.3%	–
Cc1ccc(C(=O)N/C(=C\c2cn(S(=O)(=O)N(C)C)c3ccccc23)C(=O)N2CCCC2)cc1	-14.7%	–
COc1ccc(S(=O)(=O)n2cnc3ccccc32)c(C)c1	–	10.3 µM (active)
COCC(C)NCc1cc(Br)ccc1OC (stereo not given)	-10.7%	–
COc1ccccc1CCn1c(=O)c(-c2cn(C)c3ccccc23)nc2cncnc21	3%	–
C[N+](C)(C)CCCCCNCC12CC3CC(CC(C3)C1)C2	-2.06%	–
O=C(Nc1ccc(N2CCOCC2)cc1)c1ccc2c(c1)OCO2	-28.4%	–
CN(C)c1ccc(/C=C/C=C/c2ccnc3ccccc23)cc1	–	2 µM (active)
Cn1c2c(c(=O)n(C)c1=O)C1c3ccccc3OCC1C(C)(C)O2 (stereo not given)	-20.6%	–
O=C1c2ccccc2C(=O)C1c1ccccc1F	-1.5%	–
Cc1ccc(N(C(=O)c2snc(C(N)=O)c2N)C(C(=O)NCC2CCCO2)c2c[nH]c3ccccc23)cc1 (stereo not given)	–	4.11 µM (active)
O=C(c1cccnc1NCc1ccccc1)N1CCOCC1	-11.3%	–
COc1ccccc1N(CC(=O)NC1CCCC1)C(=O)C1(C)CC(=O)N=C2C=CC(C)=CN21 (stereo not given)	-26.7%	–
CN=C1S/C(=C\c2c(OC)cc(OC)cc2OC)C(=O)N1C	4.09%	–
O=C(C1CCCN(S(=O)(=O)c2ccccc2)C1)N1CCN(c2ccc(F)cc2)CC1 (stereo not given)	–	11.6 µM (active)
COc1cccc(NC(=O)C2c3cc(OC)c(OC)cc3C(=O)N(C)C2c2cccnc2)c1 (stereo not given)	-16.5%	–
O=C(CCCOc1ccccc1)NCc1ccco1	3.07%	–
COc1ccc(OCCC(=O)c2ccc(OC)cc2)cc1	–	2.59 µM (active)
COc1ccc(/C=N/Nc2cc(N3CCOCC3)nc(C)n2)c(OC)c1	–	20.6 µM (active)
O=C(Nc1ccccc1)c1ccc2nsnc2c1	-22.4%	–
O=[N+]([O-])c1cc2ccccc2nc1-c1ccccc1	-22.5%	–
FC(F)Oc1ccccc1C1CC(c2ccc(Br)s2)Nc2ncnn21 (stereo not given)	–	16.4 µM (active)
Cc1cc(NC(=O)Cn2nc(C(F)(F)F)c3c2CCCC3)no1	-18.9%	–
Cc1cnc(CNc2nc(-c3cccnc3)nc3ccccc23)cn1	-8.11%	–

SMILES	activity change, negative = growth inhibition	Potency
CC(=O)c1ccc(S(=O)(=O)NCCC(=O)N2CCN(c3ccccn3)CC2)cc1	-23.6%	–
O=S(=O)(NCC1CC1)c1ccc(F)c(Cl)c1	28.1%	–
Cn1c(=NC(=O)C2CC2)sc2cc(F)cc(F)c21	1.11%	–
COC(=O)C[C@H]1C[C@@H]2c3cc(N(C)C)ccc3O[C@@H]2[C@H](CO)O1	-5.35%	–
Cc1cccc(C)c1NC(=O)c1ccc(CN2CCc3ccccc3C2)cc1	–	20.6 µM (active)
CC(=O)c1c(N)n(C)c(=O)n(C)c1=O	0.345%	–
COc1ccc(-n2nc(C(=O)NCC(=O)N3CCCCCC3)c3ccccc3c2=O)cc1Cl	–	23.1 µM (active)
CCNc1ncc2nc(CCc3ccccc3)c(=O)n(-c3ccc(OC)cc3)c2n1	-21.2%	–
CCc1nnc(NC(=O)CSc2nc3c(c(=O)n2-c2ccccc2OC)SCC3)s1	-17.8%	–
Cc1noc(NS(=O)(=O)c2ccc(N/C=C/C(=O)c3ccccc3)cc2)c1C	-7.47%	–
COC(=O)c1ccc(OC)c(Cn2c(=O)n(Cc3ccccc3)c(=O)c3c2c2cc(OC)ccc2n3C)c1	12.5%	–
O=C(NC1CC(=O)N(c2ccc(F)cc2)C1)c1cccs1 (stereo not given)	-16.2%	–
Cc1ccccc1NC(=O)Cn1c(=O)n(CC2CCCO2)c(=O)c2ccccc21 (stereo not given)	-19.6%	–
C=CCOc1cccc(C2C(C(=O)c3ccc(C)o3)=C(O)C(=O)N2CCCn2ccnc2)c1 (stereo not given)	15.9%	–
CC(C)(C)NC(=O)C(=O)NN=C1CCCCCCC1	3.33%	–
O=S(=O)(c1cccs1)N1CCc2ccccc2C1	-11.7%	–
NC(=O)C(Cc1ccccc1)NC(=O)C12CC3CC(CC(C3)C1)C2 (stereo not given)	-27.5%	–
Nc1ccccc1-c1nc2ccncc2[nH]1	5.85%	–
CC[C@H](C)[C@@H](C(=O)N1CCNCC1)n1cc([C@@H](N)Cc2ccc(O)cc2)nn1	-10.6%	–
c1c2c(cc3sc(N4CCCCC4)nc13)OCCO2	-22.8%	–
c1ccc(-c2cc(-c3nnc4sc(-c5ccccn5)nn34)[nH]n2)cc1	–	13 µM (active)
Cc1ccc(NC(=O)CSc2nnc(-c3cnccn3)n2Cc2ccco2)cc1C	-12.6%	–
COc1ccc(/C=C/c2nnc(NC(=O)C(C)C)s2)cc1	-19.3%	–
O=C(NCc1ccc2c(c1)OCO2)C(=O)NCC1OCCN1S(=O)(=O)c1ccc(F)cc1 (stereo not given)	-8.46%	–

Source: PubChem BioAssay AID686978 (National Center for Advancing Translational Sciences (NCATS), 2013)
